Screens from PubChem.
Shown are actives, neighbours in structure and some others; about 3.3% of the full set was active somewhere.
Vaccinia Venus: inhibitors of vaccinia virus (Venus reporter). Vaccinia virus Venus reporter expression, fluorescence. Potency, µM (top dose mostly 36.5 µM), actives largely listed as inhibitors. actives 0.46% (n = 330,000). AID 720580; calls by dose curve; tested in A549 cells; further: nearly all actives have a fitted effect of over 30% in size
VACV mCherry inh: vaccinia inhibition (mCherry reporter); Vaccinia virus mCherry reporter infection, fluorescence; Potency, µM (highest dose often 36.5 µM), most hits filed as inhibitors; actives 0.63% (n = 310,000); AID 720579; calls by dose curve; tested in A549 cells; further: nearly all actives have a fitted effect of over 35% in size
HCV inhibitor: blocks hepatitis C virus; Huh7.5.1 HCVcc-Cre infection, luciferase reporter, 44 h; Potency, µM (highest dose often 41.8 µM), actives largely listed as inhibitors; actives 3.4% (n = 340,000); AID 651820; active means well fitted inhibition curve with a large enough effect; inconclusive means small, poorly fitted or top-dose-only effect, or another doubt; inactive means no such curve, though single readings can be large or run the other way
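Cells (1,000/well) were plated 4 h before compound, then infected with HCVcc-Cre virus (~0.5 moi). After 44 h further culture, infection was read as luciferase luminescence following a 15 min substrate incubation at room temperature.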
Of the large screens only hits and unclear results are named; the others gave an inactive call; ! = not confirmed by another sample.

CC(C)S(=O)(=O)N1CCN(c2nc(-c3cccs3)nc3ccccc23)CC1	none (no result: HCV inhibitor)
CN(CC(=O)Nc1ccc(C#N)cc1)Cc1ccc(Cl)cc1	none
COCC(=O)Nc1cc(C(=O)N2CCc3c([nH]c4ccccc34)C2)cc2nc(-c3ccccc3)n(C)c12	none (no result: HCV inhibitor)
COc1ccc(N2CCN(c3ncnc4onc(C)c34)CC2)cc1	none (no result: HCV inhibitor)
COc1ccccc1Nc1nc(NCCC(C)C)nc(N)c1[N+](=O)[O-]	HCV inhibitor 12.6µM (no result: Vaccinia Venus, VACV mCherry inh)
Cc1ccc2c(c1)/C(=C/c1ccco1)C(=O)N2	HCV inhibitor 11.2µM
CCC(CO)Nc1nc2ccc(Cl)cc2c2ccccc12 (stereo not drawn)	Vaccinia Venus inconclusive, VACV mCherry inh inconclusive, HCV inhibitor 4µM
C=C[C@@H]1c2c(F)cccc2N(S(=O)(=O)c2ccc(C)cc2)[C@H](c2ccc(OC(C)=O)cc2)C1(C#N)C#N	Vaccinia Venus inconclusive, VACV mCherry inh inconclusive, HCV inhibitor 22µM
COc1ccccc1-c1ccc(NC2CCCCC2)nn1	HCV inhibitor 22µM (no result: Vaccinia Venus, VACV mCherry inh)
Cc1ccccc1-c1noc(-c2ccc(O)cc2)n1	HCV inhibitor 14.1µM
O=C(NCC(c1cccnc1)N1CCc2ccccc2C1)C(=O)Nc1ccccc1F (stereo not drawn)	none (no result: HCV inhibitor)
Cc1oc(-c2ccc(Cl)cc2)nc1CS(=O)CC(=O)NCc1ccccn1 (stereo not drawn)	none (no result: Vaccinia Venus, VACV mCherry inh)
Cc1cc2n(n1)C(c1cn(-c3ccccc3)nc1C)Nc1ccccc1-2 (stereo not drawn)	none (no result: Vaccinia Venus, VACV mCherry inh)
Cc1ccc(Nc2c3c(nc4ccccc24)CCC3)cc1F	Vaccinia Venus inconclusive, VACV mCherry inh 10µM (no result: HCV inhibitor)
Cc1c(OCC(=O)N2CCN(c3ccccc3)CC2)ccc2c3c(c(=O)oc12)CCCC3	HCV inhibitor inconclusive
Cc1ccc(Cl)cc1N1CCN(C(=O)c2ccc(CS(=O)(=O)c3ccccc3C)o2)CC1	none (no result: HCV inhibitor)
c1ccc(CNCCCNCCCCNCCCNCc2ccccc2)cc1	Vaccinia Venus 13µM, VACV mCherry inh 13µM, HCV inhibitor inconclusive
Cc1ccc(NCc2ccc(O)c3ncccc23)cc1C	HCV inhibitor inconclusive
Cc1nnc(SCC(=O)c2cc(C)n(C3CC3)c2C)s1	HCV inhibitor inconclusive (no result: VACV mCherry inh)
OC1(c2ccc3c(c2)CN(Cc2ccccn2)CCO3)CCN(c2ccccc2F)CC1	none (no result: HCV inhibitor)
COc1cccc(C(=O)N2CCc3c(C(=O)NC(C)c4ccco4)c(OC)cc(=O)n3CC2)c1OC (stereo not drawn)	none (no result: HCV inhibitor)
CC(OC(=O)CCN1C(=O)C2CC=CCC2C1=O)C(=O)Nc1cccc(Cl)c1 (stereo not drawn)	none
Cc1ccc2nc(CNC(=O)c3cc(NC(=O)c4ccccc4)cc4ncn(C5CCCC5)c34)cn2c1	none (no result: HCV inhibitor)
Cc1oc(-c2ccc(Cl)cc2)nc1CN1CCC(C(=O)NCCCN2CCN(c3cccc(Cl)c3)CC2)CC1	Vaccinia Venus 14.1µM, VACV mCherry inh inconclusive (no result: HCV inhibitor)
C=CC[C@@H](Cc1ccc(F)cc1)C(=O)OC[C@@H]1CCCN1C(=O)[C@H](CC=C)CC(=O)N(CCO)Cc1ccccc1	Vaccinia Venus inconclusive, HCV inhibitor 1.41µM
CCn1c(CNC(=O)c2ccccc2F)nnc1SCC(=O)NC1CCCCC1C (stereo not drawn)	none (no result: Vaccinia Venus, VACV mCherry inh)
COCC(=O)Nc1cc(C(=O)N2CC3CCCC2C3)c2c(c1)nc(-c1ccncc1)n2C (stereo not drawn)	none (no result: HCV inhibitor)
Cc1cc2c(c(C)c1Cl)C(c1ccc3c(c1)OCO3)CC(=O)O2 (stereo not drawn)	none
O=C(Oc1cccc(C(=S)N2CCOCC2)c1)c1ccc([N+](=O)[O-])cc1[N+](=O)[O-]	Vaccinia Venus inconclusive, VACV mCherry inh 5.6µM
OC1CCCN(Cc2ccc3ccc4cccc5ccc2c3c45)C1 (stereo not drawn)	Vaccinia Venus inconclusive, HCV inhibitor inconclusive
CCN(c1ccccc1)S(=O)(=O)c1ccc2ccccc2c1	HCV inhibitor 5.6µM
N=C(N)c1ccc(OCCCCCOc2ccc(C(=N)N)cc2)cc1	VACV mCherry inh inconclusive, HCV inhibitor 2.2µM!
CCCCOc1ccc(C(=O)N2CCC(C)CC2)cc1	none (no result: VACV mCherry inh)
O=c1[nH]cnc2c1ncn2-c1ccc(Cl)cc1	none
Cn1nnnc1SCc1ccc(C(=O)Nc2nccs2)cc1	none
CCN(CC(=O)Nc1ccc(OC)cc1)C(=O)c1cc(S(=O)(=O)N(C)C)ccc1N1CCCC1	HCV inhibitor 11µM
C/C(=N\NC(N)=S)c1ccc(Cl)s1	Vaccinia Venus inconclusive, VACV mCherry inh 0.355µM
O=C(Cc1ccccc1)NCC(=O)OCC(=O)c1cccc2ccccc12	none (no result: HCV inhibitor)
Cc1[nH]c(C)c(S(=O)(=O)NCc2ccc(F)cc2)c1C(=O)N1CCCCC1	none (no result: Vaccinia Venus, VACV mCherry inh)
CCc1nc(N)nc(N)c1-c1ccc(Cl)c([N+](=O)[O-])c1	Vaccinia Venus 0.28µM, HCV inhibitor inconclusive
Cc1ccc(SC[C@H](C)CN2CC[C@H](O)CCC2=O)cc1	none (no result: HCV inhibitor)
COc1ccc(Cl)cc1NC(=O)C(C)n1c(=O)cc(C(F)(F)F)c2c(C)nn(C)c21 (stereo not drawn)	none (no result: HCV inhibitor)
COc1ccc(C(C(=O)NC2CCCC2)N(C(=O)c2snc(-c3ccc(F)cc3)c2N)c2cccc(F)c2)cc1 (stereo not drawn)	HCV inhibitor 10µM (no result: Vaccinia Venus, VACV mCherry inh)
Oc1ccc(C[C@H]2CNCCN2CCc2cc(C(F)(F)F)cc(C(F)(F)F)c2)cc1	HCV inhibitor inconclusive
CCC(=NCc1ccco1)c1c(O)n(C)c(=O)n(C)c1=O	none (no result: Vaccinia Venus, VACV mCherry inh)
COc1ccc([C@H]2C[C@H](n3cc(-c4ccc(F)cc4)nn3)[C@@H](O)CN2Cc2cccs2)cc1	none (no result: HCV inhibitor)
N#C/C(=C/c1cn(-c2ccccc2)nc1-c1cccc(OCc2ccccc2)c1)C(=O)NCCCn1ccnc1	Vaccinia Venus inconclusive, HCV inhibitor inconclusive
COc1ccc(OC)c(CN2CCN(C(=O)c3cccc(S(=O)(=O)Nc4ccc(C)cc4)c3)CC2)c1	Vaccinia Venus inconclusive, HCV inhibitor 10µM
CCN=C1S/C(=C\c2cn(C(C)=O)nc2-c2ccccc2)C(=O)N1CC	HCV inhibitor 10µM (no result: Vaccinia Venus, VACV mCherry inh)
Brc1ccc(Nc2nc(-c3cccnc3)cs2)cc1	HCV inhibitor inconclusive
COc1ccc(OC)c(CCNC(=O)c2cc3cccc4c3n2CC(C)S4)c1 (stereo not drawn)	none (no result: HCV inhibitor)
O=C(COc1ccccc1[N+](=O)[O-])Nc1ccc2oc(=O)ccc2c1	none (no result: Vaccinia Venus, VACV mCherry inh)
CC(C)(C)c1ccc(OCCCNCc2ccccc2)cc1	Vaccinia Venus inconclusive, HCV inhibitor 11µM
COc1ccc(Cc2c(C(C)(C)C)nc3ccc(Cl)cn23)c(C)c1	none (no result: HCV inhibitor)
COc1cc2c(cc1NCc1ccc3c(c1)OCO3)oc1ccccc12	HCV inhibitor inconclusive
O=C(Nc1ccc(Cl)c(C(F)(F)F)c1)c1ccncc1	none
COc1cccc(-n2c(=O)c3c(C)c(C(=O)N(C)C)sc3n(Cc3ccc(F)cc3Cl)c2=O)c1	none (no result: HCV inhibitor)
Cc1cccc(C)c1NC(=O)CN1CCN(C(=O)CNC(=O)c2ccc(N3CCCC3=O)cc2)CC1	none (no result: Vaccinia Venus, VACV mCherry inh)
CC(C)(C)c1ccc(-n2ncc3c2CCCC3NC(=O)CCN2CCCO2)cc1 (stereo not drawn)	HCV inhibitor 13µM (no result: Vaccinia Venus, VACV mCherry inh)
COc1ccc(NC(=O)CSCc2cc(=O)c3cc(Cl)ccc3[nH]2)cc1	none (no result: HCV inhibitor)
C/C(=N/NC(=O)c1ccc(C)s1)c1cccc(NC(=O)c2ccoc2C)c1	HCV inhibitor 11.2µM (no result: Vaccinia Venus, VACV mCherry inh)
COc1ccc(N2C(=O)[C@@H]3C[C@H]2CN3Cc2cccn2-c2nccs2)cc1Cl	none (no result: HCV inhibitor)
CC(C)(C)c1ccc(-n2ncc3c2CCCC3NC(=O)c2ccco2)cc1 (stereo not drawn)	none (no result: HCV inhibitor)
CCN1CCN(c2ccc(NC(=O)CCc3c(C)nc4c(-c5ccc(F)cc5)c(C)nn4c3C)cc2)CC1	Vaccinia Venus inconclusive, VACV mCherry inh inconclusive, HCV inhibitor 2.5µM
Cc1ccc(-c2nc3ccc(Cl)cn3c2Nc2ccc3c(c2)OCCO3)s1	none (no result: HCV inhibitor)
COc1ccc(NC(=O)CSc2nnc(C3CCCCC3)n2N)cc1	none
Cc1ccc(NC(=S)NCc2ccc(Cl)cc2)c(C)c1	HCV inhibitor inconclusive
CCCCNc1sc(S(=O)(=O)CCC)nc1S(=O)(=O)c1ccc(C)cc1	none (no result: HCV inhibitor)
Cc1ccc2oc(-c3cccc(NC(=O)COc4ccc(Cl)cc4)c3C)nc2c1	none (no result: HCV inhibitor)
COc1ccc(Cc2nc3ccc(C(=O)NCc4cc(C)no4)cc3o2)cc1OC	none
